Assay outcomes (PubChem BioAssay)
G9a block: qHTS Assay for Inhibitors of Histone Lysine Methyltransferase G9a; G9a H3K9 monomethylation, AlphaScreen, 2 h; 8.8% of 350,000 active; Histone-lysine N-methyltransferase EHMT2 (Homo sapiens), Q96KQ7; AID 504332, 2011; Potency, µM (doses to about 102 µM), without a hit: at the top dose activity, negative = inhibition, most hits filed as inhibitors; also: % is scaled to controls: 0 for no effect and ±100 for the full control effect; nearly all actives have a fitted effect of over 75% in size
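Signal arises when biotinylated H3K9 peptide, once monomethylated, bridges streptavidin donor and antibody-captured acceptor beads. Enzyme at 20 nM was preincubated 15 min with test compounds; peptide 500 nM and SAM 20 uM then reacted for 2 h.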
HP1b chromo inh: HTS for Inhibitors of HP1-beta Chromodomain Interactions with Methylated Histone Tails; Chromobox protein homolog 1 (Homo sapiens), P83916; AlphaScreen HP1-beta / biotin-H3K9me3 peptide binding; AID 540317, 2011; 0.56% of 390,000 active; Potency, µM (highest dose often 114 µM), without a hit: at the top dose activity change, negative = inhibition, hits mostly inhibitors; also: nearly all actives have a fitted effect of over 70% in size
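HP1-beta protein (50 nM final) preincubated 30 min at room temperature with biotinylated H3(1-18)K9me3 peptide (50 nM) in PBS pH 7.4, 0.01% Tween-20, then compound added for 30 min. AlphaScreen streptavidin donor/nickel chelate acceptor beads (10 ug/mL final), 30 min dark, luminescence read.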
BAZ2B inh: qHTS Assay for Inhibitors of BAZ2B; AlphaScreen BAZ2B-H3K14Ac peptide displacement; Bromodomain adjacent to zinc finger domain protein 2B (Homo sapiens), Q9UIF8; Potency, µM (top dose mostly 114 µM), inactives show at the highest dose activity change, negative = inhibition, hits mostly inhibitors; AID 504333, 2011; 4.4% of 360,000 active; also: % is scaled to controls: 0 for no effect and ±100 for the full control effect; nearly all actives have a fitted effect of over 60% in size
Target sequence (Q9UIF8 whole entry, looked up, the tested form may be a part): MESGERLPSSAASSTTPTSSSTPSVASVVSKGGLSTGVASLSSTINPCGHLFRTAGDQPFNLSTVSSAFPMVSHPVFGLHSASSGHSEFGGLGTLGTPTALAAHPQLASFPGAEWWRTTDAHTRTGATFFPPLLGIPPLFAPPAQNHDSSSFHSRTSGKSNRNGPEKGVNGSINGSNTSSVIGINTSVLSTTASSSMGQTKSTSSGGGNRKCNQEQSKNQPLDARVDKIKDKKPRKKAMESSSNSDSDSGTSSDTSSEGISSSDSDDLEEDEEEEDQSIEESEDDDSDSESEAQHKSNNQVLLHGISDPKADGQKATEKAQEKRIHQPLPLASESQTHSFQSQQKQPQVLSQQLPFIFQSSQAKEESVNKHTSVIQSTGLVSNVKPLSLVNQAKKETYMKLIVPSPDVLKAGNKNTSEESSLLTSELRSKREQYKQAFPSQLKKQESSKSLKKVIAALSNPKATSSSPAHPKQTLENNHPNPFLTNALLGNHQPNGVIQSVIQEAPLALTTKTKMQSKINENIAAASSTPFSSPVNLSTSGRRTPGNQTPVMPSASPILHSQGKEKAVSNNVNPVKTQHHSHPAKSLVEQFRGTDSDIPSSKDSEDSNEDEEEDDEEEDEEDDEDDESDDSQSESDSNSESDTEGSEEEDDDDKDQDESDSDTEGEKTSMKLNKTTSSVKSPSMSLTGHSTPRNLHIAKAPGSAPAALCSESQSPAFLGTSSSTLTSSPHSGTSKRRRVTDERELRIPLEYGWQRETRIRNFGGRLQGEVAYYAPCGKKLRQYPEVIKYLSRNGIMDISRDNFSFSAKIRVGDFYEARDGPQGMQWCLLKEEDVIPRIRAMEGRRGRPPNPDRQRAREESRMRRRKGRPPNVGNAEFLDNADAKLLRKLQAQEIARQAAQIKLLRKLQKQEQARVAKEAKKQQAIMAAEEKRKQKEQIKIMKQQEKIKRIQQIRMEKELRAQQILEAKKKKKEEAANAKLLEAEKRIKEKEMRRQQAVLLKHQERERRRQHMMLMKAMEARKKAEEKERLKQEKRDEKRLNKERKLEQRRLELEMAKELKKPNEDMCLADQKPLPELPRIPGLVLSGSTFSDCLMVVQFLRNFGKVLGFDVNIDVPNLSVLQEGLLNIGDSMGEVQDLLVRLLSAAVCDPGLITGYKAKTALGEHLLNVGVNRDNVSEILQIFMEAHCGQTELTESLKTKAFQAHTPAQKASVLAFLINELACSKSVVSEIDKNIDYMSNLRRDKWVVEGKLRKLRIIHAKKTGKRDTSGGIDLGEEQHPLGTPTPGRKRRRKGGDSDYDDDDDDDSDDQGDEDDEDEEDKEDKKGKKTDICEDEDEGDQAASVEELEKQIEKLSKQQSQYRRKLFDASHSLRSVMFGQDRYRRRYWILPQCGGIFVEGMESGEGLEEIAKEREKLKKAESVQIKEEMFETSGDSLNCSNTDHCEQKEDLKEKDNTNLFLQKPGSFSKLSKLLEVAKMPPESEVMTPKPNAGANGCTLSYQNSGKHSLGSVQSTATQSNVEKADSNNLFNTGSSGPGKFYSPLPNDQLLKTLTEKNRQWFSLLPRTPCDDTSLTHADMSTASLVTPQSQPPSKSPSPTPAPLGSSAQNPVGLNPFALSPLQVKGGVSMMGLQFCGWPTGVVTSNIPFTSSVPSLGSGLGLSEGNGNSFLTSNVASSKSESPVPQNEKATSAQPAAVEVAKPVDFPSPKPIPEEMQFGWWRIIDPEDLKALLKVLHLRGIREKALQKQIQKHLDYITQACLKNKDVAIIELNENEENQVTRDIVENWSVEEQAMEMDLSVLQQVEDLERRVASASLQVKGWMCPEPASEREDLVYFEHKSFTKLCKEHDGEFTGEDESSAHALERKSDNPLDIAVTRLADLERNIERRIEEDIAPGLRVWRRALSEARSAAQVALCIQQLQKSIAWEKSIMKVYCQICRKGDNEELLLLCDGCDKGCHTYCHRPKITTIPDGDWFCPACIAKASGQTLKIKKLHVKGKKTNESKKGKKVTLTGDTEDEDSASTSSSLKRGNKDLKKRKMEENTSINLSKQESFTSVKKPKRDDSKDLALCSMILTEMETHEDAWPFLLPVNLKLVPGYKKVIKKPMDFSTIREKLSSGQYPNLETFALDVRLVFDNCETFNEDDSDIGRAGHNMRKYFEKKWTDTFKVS
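Inhibition is scored as reduced AlphaScreen emission. The BAZ2B/b-H3(5-23)K14Ac complex (50 nM each) in PBS pH 7.4, 0.01% Tween-20 meets compound (up to 110 uM) for 30 min at RT before bead addition.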
JMJD2A Tudor inh: qHTS Assay for Inhibitors of JMJD2A-Tudor Domain; 4.4% of 390,000 active; AlphaScreen JMJD2A-Tudor / H3K4me3 peptide binding; Lysine-specific demethylase 4A (Homo sapiens), O75164; Potency, µM (highest dose often 114 µM), for the others: at the highest dose activity change, negative = inhibition, most hits filed as inhibitors; also: % is scaled to controls: 0 for no effect and ±100 for the full control effect; nearly all actives have a fitted effect of over 50% in size
L3MBTL1 block: qHTS Assay for the Inhibitors of L3MBTL1; Lethal(3)malignant brain tumor-like protein 1 (Homo sapiens), Q9Y468; AlphaScreen L3MBTL1–H3K9me1 peptide binding; Potency, µM (top dose mostly 57.1 µM), for inactives: at the top dose activity, negative = inhibition, hits mostly inhibitors; 0.66% of 230,000 active; AID 485360, 2010; also: % is scaled to controls: 0 for no effect and ±100 for the full control effect; nearly all actives have a fitted effect of over 60% in size
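L3MBTL1 50 nM + b-AHA-H3(1-15)K9me1 75 nM, 30 min RT; compound added, 30 min RT; streptavidin donor/Ni-chelate acceptor beads 10 ug/mL each final, 30 min RT dark; AlphaScreen read.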
An asterisk follows results filed as active; ? = inconclusive; nt = no result shown; ! = repeats disagree; [ ] = another dose, or the depositor's remark. The list is not random: actives were taken first. Their share in the collection is about 11%. Calls follow the shape of the dose curve; as a rule, active = well fitted inhibition curve with a large enough effect; inconclusive = small, poorly fitted or top-dose-only effect; inactive = no such curve, though single readings can be large or run the other way. Potency is read from the fitted curve at half-maximal effect.

SMILES	G9a block	HP1b chromo inh	BAZ2B inh	JMJD2A Tudor inh	L3MBTL1 block
O=C(CC1CCCC1)Nc1cc(S(=O)(=O)N2CCOCC2)ccc1O	?	?	-13%	-25%	-4%
CCOc1ccc2oc(C(=O)N(CCOC)c3c(N)n(CC(C)C)c(=O)[nH]c3=O)c(C)c2c1	-4%[12.7 µM]	30%	-1%	-4%	-1%
Cc1ccc(S(=O)(=O)Nc2cc(Cl)c3oc4c(c3c2)CCCC4)cc1	-28%[59 µM]	11%	-37%	-19%	nt
Cc1ccccc1CSCCNC(=O)CN(c1ccccc1)S(=O)(=O)N(C)C	8%[59 µM]	5%	-7%	45µM*	nt
Cc1cc(C(=O)CSc2nnnn2-c2ccccc2)c(C)n1CCc1ccccc1	4%	18%	6%	-17%	nt
COc1cccc(OC)c1C(=O)N1CCN(Cc2ccccc2C)CC1	32µM*	?	50µM*	-32%[11.4 µM]	3%
CCOC(=O)C1CCCCN1S(=O)(=O)c1ccc2c(c1)CC(C)N2C(=O)C1CCC1 (stereo not drawn)	5%	19%[57 µM]	-10%	13%	nt
CCc1ccc(NC(=O)c2ccc3c(=O)n4nc(Nc5ccccc5C)sc4nc3c2)cc1	-10%[59 µM]	12%	-10%	-10%	nt
Cc1ccc(S(=O)(=O)NC(=O)c2cc(C)n(-c3ccc(N(C)C)cc3)c2C)cc1	45µM*	-2%	-35%	-32%	-12%
CCCn1c(O)c(CN2CCCCC2)c(C)c(C#N)c1=O	-20%[59 µM]	-13%	-13%	?	-11%
Cc1c(Cl)cccc1NC(=O)CN1C(=O)CCn2nc(-c3cccn3C)cc21	?	-7%[57 µM]	?	?	nt
Cc1ccc(S(=O)(=O)c2nc(-c3cccc(C)c3)oc2N2CCN(c3ccccc3)CC2)cc1	?	-5%	?	-33%	nt
CCOc1ccc(-n2c(-c3ccco3)n[nH]c2=S)cc1	3.2µM*	?	?	5.6µM*	-5%
CC(C)N1CCc2c(sc(NC(=O)c3ccc(S(=O)(=O)N4CCCCC4C)cc3)c2C(N)=O)C1 (stereo not drawn)	-19%	11%	50µM*	-20%	nt
CC(C)CN1C(=O)c2ccccc2C1(O)Cc1ccccc1 (stereo not drawn)	8.9µM*	50%	21%	5%	31%
COc1cccc(Nc2nc(Nc3ccc(Cl)c(C(=O)O)c3)nc(C)c2[N+](=O)[O-])c1	?	-5%	50µM*	?	-2%
CCN(CC)C(=O)Cn1c(=O)n(-c2ccc(C)c(C)c2)c(=O)c2c(C)c(C(=O)N(CC)CC)sc21	18%[59 µM]	8%	3%	-21%	nt
COCCC1CCCCN1C(=O)c1cccc(OC2CCN(S(C)(=O)=O)CC2)c1 (stereo not drawn)	nt	7%	-6%	-9%	nt
CN(CCCOc1ccccc1F)Cc1ccccc1	7.9µM*	?	56µM*	20µM*	?
Cc1c(C(=O)OCC[N+]2(C)CCCCC2)oc2ccccc12	28µM*	-22%	-21%	-8%	4%
COc1cccc(/C=N/NC(=O)C(=O)N2CCCCCC2)c1O	nt	43%	79µM*	79µM*	nt
Cc1ccc(S(=O)(=O)COCCN2CCN(S(=O)(=O)c3ccc(C)cc3)CCC2=O)cc1	-50%[59 µM]	nt	nt	nt	nt
CNc1c(C(=O)O)ccc2c1C(=O)c1ccccc1C2=O	14µM*	45µM*	35µM*	-31%	-15%
O=C(Nc1nccs1)c1ccc(-c2cccc([N+](=O)[O-])c2)o1	-5%[59 µM]	?	-29%	56µM*	nt
Cn1cccc1CC(=O)N/N=C/c1ccc([N+](=O)[O-])cc1	50µM*	?	?	?	-16%
CCOc1ccc(C(=O)OCC(=O)Nc2cccnc2Cl)cc1OCC	nt	28%	nt	-7%	0%
CCN(CC)S(=O)(=O)c1ccc(C(=O)NCc2nnc(SCC(=O)OC)n2C)cc1	5%	23%	7%	-1%	0%
COc1ccc(-c2nc3ccccn3c2NCc2ccc3c(c2)OCO3)cc1	?	-7%	50µM*	?	-6%
